Laboratory results reported in PubChem BioAssay.
Values joined by “and” are separate entries in the source; they are usually repeats but may differ in a detail not shown here. Equal entries are not always repeated. Results filed as inconclusive are left out. Active and inactive are the calls of the source.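 Rule for the calls, unless noted: active = inhibition above the screen-wide mean plus 3 SD, about 51%; inactive = the rest.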

Experiments:
[1] = rapamycin-like changes in RPL19A-GFP expression – cell-based, S. cerevisiae, multiplex flow cytometry, primary screen (AID 1862; in the data active = percent of DMSO control GFP below about 86%;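 note: lower values mimic rapamycin by blocking the RPL19A rise seen in DMSO cells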); conditions: S. cerevisiae RPL19A-GFP strain, flow cytometry fluorescence, 3 h; at 10 µM; stronger effect = lower value
[2] = TOR pathway GLN3 branch reporter MEP2-GFP changes – S. cerevisiae, multiplex flow cytometry, primary screen (AID 1867;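 active = GFP response, as percent of the DMSO control, above the screen-wide mean plus 3 SD, about 139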;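 note: median GFP channel fluorescence of barcode-gated MEP2-GFP cells measured by flow cytometry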); conditions: S. cerevisiae MEP2-GFP strain, 3 h, at 10 µM, stronger effect = higher value, 100% means same as DMSO wells
[3] = TOR pathway RTG branch CIT2 reporter changes – S. cerevisiae, GFP fusion, multiplex flow cytometry, primary screen (AID 1870;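 active = percent response above a set limit, the screen-wide mean plus 3 SD, cut at about 130% in these data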;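 note: barcoded CIT2-GFP strain pooled with four other GFP strains with rapamycin as positive control; median GFP fluorescence per well over plate mean of DMSO wells so 100% = DMSO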); conditions: S. cerevisiae CIT2-GFP expression, 3 h, at 10 µM, stronger effect = higher value
[4] = TOR pathway LAP4-GFP level changes – S. cerevisiae, multiplex flow cytometry, primary screen (AID 1873;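 active = GFP signal, as percent of the solvent control, above the screen mean plus 3 SD, about 149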); conditions: S. cerevisiae LAP4-GFP expression, 3 h, at 10 µM, stronger effect = higher value
[5] = yeast AGP1-GFP level changes, GLN3 branch – cell-based, multiplex flow cytometry, S. cerevisiae, primary screen (AID 1887;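 active = GFP signal above the screen-wide mean plus 3 SD, that is over about 124.5% of the solvent control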;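 note: AGP1-GFP fusion strain of S. cerevisiae within a five-strain barcoded multiplex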); conditions: 3 h, at 10 µM, stronger effect = higher value
[6] = reduced mouse 2C T cell binding to pMHC/ICAM-1 vesicles – MLPCN validation set, flow cytometry, LFA-1/ICAM-1 modulator project, pilot screen (AID 2523;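 active = response below a set limit, under 55% cells CD8-positive and vesicle-bound, and CD8 cells' 90th-percentile brightness under 279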;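 for vesicle binding response: mean PE anti-B7-1 fluorescence of CD8+ cells relative to row control; 100% = QL9-loaded vesicles with DMSO vehicle in the same plate row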); conditions: 2C mouse CD8+ T cells, at 7 µM, stronger effect = lower value; double positive events: measured here: CD8+/vesicle+ event percentage
[7] = target: Integrin beta-1 (Homo sapiens) + Integrin alpha-4 (Homo sapiens) (UniProt P13612+P05556); assay: alpha4beta1 integrin LIBS antibody binding reduction – U937 cells, HUTS-21 mAb, flow cytometry, validation set, VLA-4 allosteric modulator project, pilot screen (AID 2674;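 active = inhibition above 50%, about 3 SD of the validation set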;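 note: antibody binding induced by the VLA-4 ligand LDV present at three times its Kd; 0% = LDV ligand with antibody and no compound and 100% = antibody without LDV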); conditions: HUTS-21 LIBS mAb binding, at 6.7 µM, stronger effect = higher value, binding induced by LDV ligand
Sequence of Integrin beta-1 (Homo sapiens) + Integrin alpha-4 (Homo sapiens) (P05556 whole entry, looked up): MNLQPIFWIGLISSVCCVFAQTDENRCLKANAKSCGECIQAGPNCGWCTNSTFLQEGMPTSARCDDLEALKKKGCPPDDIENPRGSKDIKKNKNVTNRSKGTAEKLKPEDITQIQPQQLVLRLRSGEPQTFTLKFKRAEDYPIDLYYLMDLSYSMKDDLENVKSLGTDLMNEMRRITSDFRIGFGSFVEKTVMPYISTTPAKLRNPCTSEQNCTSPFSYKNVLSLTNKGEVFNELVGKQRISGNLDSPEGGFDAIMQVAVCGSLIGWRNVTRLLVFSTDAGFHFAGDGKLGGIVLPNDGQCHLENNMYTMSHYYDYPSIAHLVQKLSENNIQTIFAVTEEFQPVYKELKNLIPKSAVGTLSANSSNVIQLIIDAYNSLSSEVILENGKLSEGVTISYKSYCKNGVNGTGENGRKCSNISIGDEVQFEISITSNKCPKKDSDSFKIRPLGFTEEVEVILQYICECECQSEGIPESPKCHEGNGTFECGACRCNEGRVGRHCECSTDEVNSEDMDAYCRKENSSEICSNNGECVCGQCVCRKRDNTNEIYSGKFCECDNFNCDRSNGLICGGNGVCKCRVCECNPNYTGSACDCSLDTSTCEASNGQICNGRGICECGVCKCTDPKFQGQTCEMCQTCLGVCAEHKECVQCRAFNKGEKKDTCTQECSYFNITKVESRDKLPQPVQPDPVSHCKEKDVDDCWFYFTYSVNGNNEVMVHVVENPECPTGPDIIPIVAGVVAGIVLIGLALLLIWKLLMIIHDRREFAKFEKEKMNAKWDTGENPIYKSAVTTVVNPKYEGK
Sequence of Integrin beta-1 (Homo sapiens) + Integrin alpha-4 (Homo sapiens) (P13612 whole entry, looked up): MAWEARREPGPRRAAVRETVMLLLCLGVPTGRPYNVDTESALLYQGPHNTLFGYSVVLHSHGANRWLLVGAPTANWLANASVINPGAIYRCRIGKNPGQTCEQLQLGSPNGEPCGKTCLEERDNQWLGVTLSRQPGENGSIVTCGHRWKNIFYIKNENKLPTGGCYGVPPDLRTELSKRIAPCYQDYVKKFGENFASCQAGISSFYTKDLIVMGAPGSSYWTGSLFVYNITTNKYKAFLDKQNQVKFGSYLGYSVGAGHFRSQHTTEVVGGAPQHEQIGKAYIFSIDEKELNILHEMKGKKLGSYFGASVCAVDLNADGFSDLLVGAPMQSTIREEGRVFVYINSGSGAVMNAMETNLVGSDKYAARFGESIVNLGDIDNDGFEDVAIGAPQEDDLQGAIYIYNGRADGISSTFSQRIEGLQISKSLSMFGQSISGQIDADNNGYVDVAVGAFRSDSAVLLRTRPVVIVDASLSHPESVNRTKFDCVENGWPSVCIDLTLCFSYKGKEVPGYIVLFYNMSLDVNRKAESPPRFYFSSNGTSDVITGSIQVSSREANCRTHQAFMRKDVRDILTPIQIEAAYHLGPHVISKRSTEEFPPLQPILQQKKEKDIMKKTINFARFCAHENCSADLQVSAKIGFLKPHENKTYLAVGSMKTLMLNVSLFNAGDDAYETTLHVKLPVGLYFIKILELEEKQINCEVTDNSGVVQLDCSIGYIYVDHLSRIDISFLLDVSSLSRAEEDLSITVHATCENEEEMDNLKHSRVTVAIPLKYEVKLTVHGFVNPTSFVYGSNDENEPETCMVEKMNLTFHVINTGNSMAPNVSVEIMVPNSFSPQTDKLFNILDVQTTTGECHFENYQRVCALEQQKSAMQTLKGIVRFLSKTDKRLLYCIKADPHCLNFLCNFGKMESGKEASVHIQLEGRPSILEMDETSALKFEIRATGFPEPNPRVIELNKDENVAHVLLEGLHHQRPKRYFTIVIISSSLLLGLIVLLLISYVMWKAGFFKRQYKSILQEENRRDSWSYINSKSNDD

[8] = calorie-restriction mimetic ROS inhibitors, yeast – validation compound set, pilot screen (AID 2706;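 active = superoxide response below 65% of plate, a cut near 3 SD across the whole screen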;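 note: yeast exposed to compound for one week at 30 degrees C before staining; 100% = mean of all compound wells on the same plate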); conditions: S. cerevisiae aging, superoxide DHE fluorescence; at 10 µM; stronger effect = lower value
[9] = target: Beta-adrenergic receptor kinase 1 (Homo sapiens) (UniProt P25098); assay: GRK2 binders displacing RNA aptamer, biochemical, validation, human GRK2, bead flow cytometry (AID 488806;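 active = aptamer binding inhibition above 30%, about 3 SD of noise from non-fluorescent compounds; inactive = inhibition at or below 30%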); conditions: bead-bound GRK2, FAM-aptamer displacement, at 10 µM, stronger effect = higher value
Sequence of Beta-adrenergic receptor kinase 1 (Homo sapiens) (P25098 whole entry, looked up): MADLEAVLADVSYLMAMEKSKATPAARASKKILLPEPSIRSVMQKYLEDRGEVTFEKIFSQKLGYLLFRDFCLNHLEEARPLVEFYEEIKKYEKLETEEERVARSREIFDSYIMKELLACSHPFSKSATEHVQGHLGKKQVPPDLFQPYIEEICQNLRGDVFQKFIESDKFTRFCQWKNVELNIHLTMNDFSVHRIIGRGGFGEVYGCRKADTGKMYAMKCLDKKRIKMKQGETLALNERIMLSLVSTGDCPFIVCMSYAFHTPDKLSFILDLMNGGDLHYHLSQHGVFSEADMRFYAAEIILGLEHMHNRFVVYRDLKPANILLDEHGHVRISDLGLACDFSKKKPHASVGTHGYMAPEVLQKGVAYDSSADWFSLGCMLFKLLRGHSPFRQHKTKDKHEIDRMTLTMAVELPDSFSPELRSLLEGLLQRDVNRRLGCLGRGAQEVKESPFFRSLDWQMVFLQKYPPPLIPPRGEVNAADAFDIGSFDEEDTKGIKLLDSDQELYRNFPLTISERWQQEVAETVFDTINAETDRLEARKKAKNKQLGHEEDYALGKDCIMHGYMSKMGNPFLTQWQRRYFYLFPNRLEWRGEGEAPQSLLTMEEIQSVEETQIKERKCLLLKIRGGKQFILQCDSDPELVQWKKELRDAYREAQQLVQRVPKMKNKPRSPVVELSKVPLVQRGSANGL

[10] = target: Beta-2 adrenergic receptor (Homo sapiens) (UniProt P07550); assay: agonist-induced loss of surface beta2AR – cell-based, FAP fluorogen, flow cytometry, validation set, pilot screen (AID 504459;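 active = percent response above 42, roughly 3 SD of non-fluorescent test compounds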;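 note: agonist-driven loss of surface beta2AR via internalization measured by FAP dye flow cytometry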); conditions: Am2.2-beta2AR cells, at 10 µM, stronger effect = higher value
Sequence of Beta-2 adrenergic receptor (Homo sapiens) (P07550 whole entry, looked up): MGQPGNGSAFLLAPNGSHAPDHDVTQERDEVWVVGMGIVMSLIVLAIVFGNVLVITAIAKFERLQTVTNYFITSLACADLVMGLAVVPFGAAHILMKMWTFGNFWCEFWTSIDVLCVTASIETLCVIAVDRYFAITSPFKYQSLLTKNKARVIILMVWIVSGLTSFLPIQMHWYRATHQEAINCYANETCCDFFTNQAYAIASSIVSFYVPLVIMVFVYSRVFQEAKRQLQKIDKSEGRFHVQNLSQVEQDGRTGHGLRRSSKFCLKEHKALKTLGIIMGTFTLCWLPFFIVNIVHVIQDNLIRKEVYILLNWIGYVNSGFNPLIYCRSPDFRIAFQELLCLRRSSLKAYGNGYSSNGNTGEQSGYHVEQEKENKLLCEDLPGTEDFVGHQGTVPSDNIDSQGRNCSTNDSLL

[11] = target: AP-2 complex subunit beta (Homo sapiens) (UniProt P63010); assay: beta-arrestin/AP2 interaction blockers – biochemical, validation set, GST-AP2 beads, flow cytometry, pilot screen (AID 504541;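 active = inhibition above 54%, about 3 SD of non-fluorescent compounds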;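 note: AP2 carries R879A mutation and is captured from E. coli lysate; bead-bound FITC arrestin peptide fluorescence measuring arrestin peptide binding to AP2; 0% = DMSO wells and 100% = excess unlabeled arrestin peptide control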); conditions: FITC arrestin peptide, at 10 µM, stronger effect = higher value, AP2 beta2 appendage fragment, R879A mutant
Sequence of AP-2 complex subunit beta (Homo sapiens) (P63010 whole entry, looked up, the tested form may be a part, one chain of several): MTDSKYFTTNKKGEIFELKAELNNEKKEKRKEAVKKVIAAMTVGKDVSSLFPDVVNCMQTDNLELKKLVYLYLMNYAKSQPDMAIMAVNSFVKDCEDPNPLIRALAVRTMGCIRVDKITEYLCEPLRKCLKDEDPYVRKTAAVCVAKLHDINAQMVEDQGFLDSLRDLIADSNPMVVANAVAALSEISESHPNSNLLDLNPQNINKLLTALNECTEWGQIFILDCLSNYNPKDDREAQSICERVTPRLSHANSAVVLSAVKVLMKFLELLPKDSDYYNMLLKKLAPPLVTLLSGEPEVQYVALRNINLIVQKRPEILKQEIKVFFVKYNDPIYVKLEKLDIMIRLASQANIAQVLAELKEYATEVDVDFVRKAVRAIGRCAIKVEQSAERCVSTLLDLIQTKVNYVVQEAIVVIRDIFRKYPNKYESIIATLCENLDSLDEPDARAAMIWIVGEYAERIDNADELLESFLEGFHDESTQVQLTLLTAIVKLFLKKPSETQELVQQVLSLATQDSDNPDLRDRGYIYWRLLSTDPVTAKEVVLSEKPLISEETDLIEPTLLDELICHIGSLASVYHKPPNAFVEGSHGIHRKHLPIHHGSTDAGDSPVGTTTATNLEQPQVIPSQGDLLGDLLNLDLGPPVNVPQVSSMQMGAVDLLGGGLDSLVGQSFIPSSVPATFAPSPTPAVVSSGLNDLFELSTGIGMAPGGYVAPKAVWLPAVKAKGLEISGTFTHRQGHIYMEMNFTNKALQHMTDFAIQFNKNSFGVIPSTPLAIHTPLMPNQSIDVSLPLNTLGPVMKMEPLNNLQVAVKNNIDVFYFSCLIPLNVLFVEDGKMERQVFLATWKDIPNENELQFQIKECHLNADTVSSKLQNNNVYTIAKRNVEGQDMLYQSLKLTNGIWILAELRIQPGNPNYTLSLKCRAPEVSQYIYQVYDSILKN

[12] = cytosolic pH regulators acting via V-ATPase – S. cerevisiae, pHLuorin, HTS validation (AID 504600; in the data active = response above about 15%;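 note: plate controls were DMSO for no effect and reference compound for full effect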); conditions: V-ATPase proton transport, at 10 µM, stronger effect = higher value
[13] = test system: anti-desmoglein-3 scFv antibody binding to human DSG3; assay: blockers of pathogenic pemphigus antibody–desmoglein-3 binding – biochemical, validation compound set, bead-based, flow cytometry, pilot screen (AID 588368;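 active = binding below the plate cutoff, the plate median minus 3 SD, with a reading above zero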;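 note: signal is the median channel fluorescence of bead-bound GFP antibody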); conditions: Protein G beads, DSG3-Fc, scFv-GFP binding, at 10 µM, stronger effect = lower value
[14] = Nile Red efflux blockade in pump-expressing yeast – validation compound set, multiplex, phenotypic, pilot screen (AID 588506;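 active = efflux inhibition above 0.42, the validation set average plus 4 SD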;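 note: Nile Red retained in cells so higher fluorescence means more efflux inhibition; 0 = negative control wells and 1 = enniatin B 25 µM full block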); conditions: S. cerevisiae pump-expressing triplex, Nile Red efflux flow cytometry; at 10 µM; stronger effect = higher value; the pumps come from Candida albicans
[15] = target: ATP-binding cassette sub-family B member 6 (Homo sapiens) (UniProt Q9NP58); assay: blockers of ABCB6-driven porphyrin uptake – K562-ABCB6 cells, flow cytometry, validation set, pilot screen (AID 588550); conditions: K562-ABCB6 porphyrin accumulation, 1 h, at 10 µM, stronger effect = higher value;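 note: 0% = DMSO wells and 100% = benzethonium chloride 70 µM positive control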
Sequence of ATP-binding cassette sub-family B member 6 (Homo sapiens) (Q9NP58 whole entry, looked up): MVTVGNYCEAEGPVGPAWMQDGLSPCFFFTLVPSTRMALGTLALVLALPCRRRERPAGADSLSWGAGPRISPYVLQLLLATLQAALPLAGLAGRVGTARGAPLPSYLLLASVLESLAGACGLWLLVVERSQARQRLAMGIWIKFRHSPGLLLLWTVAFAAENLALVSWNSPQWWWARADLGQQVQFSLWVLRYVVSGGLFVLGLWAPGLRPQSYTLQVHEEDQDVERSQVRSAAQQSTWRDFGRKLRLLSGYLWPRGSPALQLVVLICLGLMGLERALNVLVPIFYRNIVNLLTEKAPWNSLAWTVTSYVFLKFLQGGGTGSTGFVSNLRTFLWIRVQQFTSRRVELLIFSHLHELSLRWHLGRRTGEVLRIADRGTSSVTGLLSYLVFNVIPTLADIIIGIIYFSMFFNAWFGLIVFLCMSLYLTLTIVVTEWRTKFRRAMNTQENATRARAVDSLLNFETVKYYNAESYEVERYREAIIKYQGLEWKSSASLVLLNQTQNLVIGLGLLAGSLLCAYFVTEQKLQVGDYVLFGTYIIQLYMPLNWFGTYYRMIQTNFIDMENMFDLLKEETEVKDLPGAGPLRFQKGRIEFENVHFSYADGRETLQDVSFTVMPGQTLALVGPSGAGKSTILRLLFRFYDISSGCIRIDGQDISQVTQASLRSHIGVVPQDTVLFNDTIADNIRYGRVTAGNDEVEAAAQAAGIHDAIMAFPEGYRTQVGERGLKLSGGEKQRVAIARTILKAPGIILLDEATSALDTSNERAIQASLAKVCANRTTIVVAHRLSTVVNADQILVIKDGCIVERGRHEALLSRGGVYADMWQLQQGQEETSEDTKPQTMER

[16] = AML differentiation inducers, ER-HoxA9 marrow cells – cell-based, GFP/MAC1 double positive, flow cytometry, validation set, primary screen (AID 588685;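 active = differentiation response of at least 50%, scaled between solvent and reference control, from cells with both markers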;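 note: compound exposure lasts four days before antibody staining and flow analysis; 0% = DMSO wells and 100% = 5 µM fulvestrant positive control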); conditions: stronger effect = higher value, normalized: vehicle 0, fulvestrant 100

O=C(O)C1CSC(c2ccco2)N1 (stereo not drawn)
60.6%: double positive events [6]
inactive: percent of DMSO control GFP [1] 102% | GFP response vs DMSO [2] 103% | percent response of DMSO control [3] 102% | GFP response vs DMSO [4] 120% | GFP response, % of DMSO [5] 124% | vesicle binding response [6] 168% | inhibition [7] -19% | superoxide response (% of plate) [8] 100% | response [10] -18.6% | inhibition [11] 10% | response [12] -1.58% | binding (% of control) [13] 99.5% | efflux inhibition (fraction of control) [14] 0.04 | inhibition [15] 2% | differentiation response [16] -2.03%
active: aptamer binding inhibition [9] 33%

Cc1cc(=O)oc2c(CN(C)Cc3ccccc3)c(O)ccc12
62.4%: double positive events [6]
inactive: percent of DMSO control GFP [1] 100% | GFP response vs DMSO [2] 106% | percent response of DMSO control [3] 105% | GFP response vs DMSO [4] 94.7% | GFP response, % of DMSO [5] 96.2% | vesicle binding response [6] 434% | inhibition [7] 12% | superoxide response (% of plate) [8] 97.6% | aptamer binding inhibition [9] 3% | response [10] 0.85% | inhibition [11] -2.59% | response [12] 1.53% | binding (% of control) [13] 97.4% | efflux inhibition (fraction of control) [14] 0.11 | inhibition [15] 10% | differentiation response [16] 0.24%

CC(C)CC1c2[nH]c3ccccc3c2CCN1C(=O)CCC(=O)N(C)C (stereo not drawn)
inactive: percent of DMSO control GFP [1] 90.9% | GFP response vs DMSO [2] 117% | percent response of DMSO control [3] 107% | GFP response vs DMSO [4] 79.2% | GFP response, % of DMSO [5] 93.1% | vesicle binding response [6] 264% | inhibition [7] 3.55% | superoxide response (% of plate) [8] 104% | aptamer binding inhibition [9] 4% | response [10] 6.34% | inhibition [11] -2.59% | response [12] -2.43% | binding (% of control) [13] 104% | efflux inhibition (fraction of control) [14] -0.31 | inhibition [15] 12% | differentiation response [16] -6.55%
80.7%: double positive events [6]

N#CCC(N)=C(C#N)C#N
inactive: percent of DMSO control GFP [1] 91.5% | GFP response vs DMSO [2] 120% | percent response of DMSO control [3] 111% | GFP response vs DMSO [4] 82.5% | GFP response, % of DMSO [5] 91.7% | vesicle binding response [6] 188% | inhibition [7] -4.21% | superoxide response (% of plate) [8] 108% | aptamer binding inhibition [9] 9% | response [10] -2.94% | inhibition [11] -8.05% | response [12] 1.3% | binding (% of control) [13] 101% | efflux inhibition (fraction of control) [14] -0.02 | inhibition [15] -45% | differentiation response [16] -5.73%
60.1%: double positive events [6]

COc1cc2nc(N3CCN(C(=O)C4CCCO4)CC3)nc(N)c2cc1OC (stereo not drawn)
inactive: percent of DMSO control GFP [1] 102% | GFP response vs DMSO [2] 106% | percent response of DMSO control [3] 95.5% | GFP response vs DMSO [4] 92.6% | GFP response, % of DMSO [5] 94% | vesicle binding response [6] 197% and 148% | inhibition [7] 1.62% and 5.61% | superoxide response (% of plate) [8] 98% and 91.7% | aptamer binding inhibition [9] -3% and 5% | response [10] 20.9% | inhibition [11] 8.12% and -5.62% | response [12] -29.6% and 2.76% | binding (% of control) [13] 109% and 107% | efflux inhibition (fraction of control) [14] -0.39 and -0.33 | inhibition [15] 7% and -13% | differentiation response [16] 22.4% and 10.1%
55.7% and 64.6%: double positive events [6]

Cc1cc(O)c(C(C)C)cc1C1(c2cc(C(C)C)c(O)cc2C)OC(=O)c2ccccc21
active: inhibition [11] 62.6%
inactive: percent of DMSO control GFP [1] 104% | GFP response vs DMSO [2] 107% | percent response of DMSO control [3] 104% | GFP response vs DMSO [4] 120% | GFP response, % of DMSO [5] 108% | vesicle binding response [6] 219% | inhibition [7] 43.2% | superoxide response (% of plate) [8] 88.7% | aptamer binding inhibition [9] -2% | response [10] 3.1% | response [12] -4.85% | binding (% of control) [13] 101% | efflux inhibition (fraction of control) [14] -0.09 | inhibition [15] 5% | differentiation response [16] 15.7%
61.7%: double positive events [6]

O=C(O)c1ccccc1Nc1cccc(C(F)(F)F)c1
inactive: percent of DMSO control GFP [1] 95% | GFP response vs DMSO [2] 103% | percent response of DMSO control [3] 88.2% | GFP response vs DMSO [4] 93.1% | GFP response, % of DMSO [5] 82.4% | vesicle binding response [6] 7820% | inhibition [7] -15.4% | superoxide response (% of plate) [8] 98.3% | aptamer binding inhibition [9] 2% | response [10] -9.88% | inhibition [11] -15.2% | response [12] 1.34% | binding (% of control) [13] 98.2% | efflux inhibition (fraction of control) [14] -0.24 | differentiation response [16] 18.4%
active: inhibition [15] 112%
74%: double positive events [6]

O=C(N/C(=C/C=C\c1ccccc1)C(=O)N1CCOCC1)c1ccc(Br)cc1
65.2%: double positive events [6]
inactive: percent of DMSO control GFP [1] 98.4% | GFP response vs DMSO [2] 107% | percent response of DMSO control [3] 100% | GFP response vs DMSO [4] 123% | GFP response, % of DMSO [5] 115% | vesicle binding response [6] 185% | inhibition [7] 2.29% | superoxide response (% of plate) [8] 84.9% | aptamer binding inhibition [9] 1% | response [10] -28% | inhibition [11] 6.94% | response [12] 2.4% | binding (% of control) [13] 103% | efflux inhibition (fraction of control) [14] 0.42 | inhibition [15] 2% | differentiation response [16] -6.96%

CC(C)CN1CCN(Cc2ccc(C#CC(C)(C)O)cc2)CC1CCO (stereo not drawn)
67.3%: double positive events [6]
inactive: percent of DMSO control GFP [1] 92% | GFP response vs DMSO [2] 132% | percent response of DMSO control [3] 102% | GFP response vs DMSO [4] 78.7% | GFP response, % of DMSO [5] 86.6% | vesicle binding response [6] 215% | inhibition [7] -8.09% | superoxide response (% of plate) [8] 92.7% | aptamer binding inhibition [9] 0% | response [10] -11.4% | inhibition [11] 29.9% | response [12] -6.34% | binding (% of control) [13] 98.3% | efflux inhibition (fraction of control) [14] 0.34 | inhibition [15] 9% | differentiation response [16] -2.46%
